Values joined by “and” are separate entries in the source; they are usually repeats but may differ in a detail not shown here. Equal entries are not always repeated. Inconclusive results are not listed. Active and inactive are the calls of the source. Unless noted, calls follow the shape of the dose curve; as a rule, active = well fitted curve in the direction sought with a large enough effect; inconclusive = small, poorly fitted or top-dose-only effect, or another doubt; inactive = no such curve, though single readings can be large; an effect the other way counts as inactive or inconclusive.
What was measured:
[1] = Validation screen for small molecules that induce genotoxicity in human embryonic kidney (HEK293T) cells expressing luciferase-tagged ELG1 (AID 493106); also: potency is read from the fitted curve at half-maximal effect
Method in brief: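 In this validation screen, increased ELG1-luciferase signal flags compounds causing genetic stress. HEK293T reporter cells are treated 16 hr (37 °C, 5% CO2), developed with ONE-Glo for 30 min at room temperature, and imaged on a CCD-based reader.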

[2] = biological target: ATPase family AAA domain-containing protein 5 (Homo sapiens) (UniProt Q96QE3); test: Validation screen for small molecules that inhibit ELG1-dependent DNA repair in human embryonic kidney (HEK293T) cells expressing luciferase-tagged ELG1 (AID 493107);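 also: cells co-treated with the DNA-damaging agent 5-fluorouridine alongside compound; series mostly up to about 46 µM; % is scaled to controls: 0 for no effect and ±100 for the full control effect; inhibitors lower the ELG1-luciferase luminescence signal; nearly all actives have a fitted effect of over 70% in size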
Sequence of ATPase family AAA domain-containing protein 5 (Homo sapiens) (Q96QE3 whole entry, looked up, the tested form may be a part): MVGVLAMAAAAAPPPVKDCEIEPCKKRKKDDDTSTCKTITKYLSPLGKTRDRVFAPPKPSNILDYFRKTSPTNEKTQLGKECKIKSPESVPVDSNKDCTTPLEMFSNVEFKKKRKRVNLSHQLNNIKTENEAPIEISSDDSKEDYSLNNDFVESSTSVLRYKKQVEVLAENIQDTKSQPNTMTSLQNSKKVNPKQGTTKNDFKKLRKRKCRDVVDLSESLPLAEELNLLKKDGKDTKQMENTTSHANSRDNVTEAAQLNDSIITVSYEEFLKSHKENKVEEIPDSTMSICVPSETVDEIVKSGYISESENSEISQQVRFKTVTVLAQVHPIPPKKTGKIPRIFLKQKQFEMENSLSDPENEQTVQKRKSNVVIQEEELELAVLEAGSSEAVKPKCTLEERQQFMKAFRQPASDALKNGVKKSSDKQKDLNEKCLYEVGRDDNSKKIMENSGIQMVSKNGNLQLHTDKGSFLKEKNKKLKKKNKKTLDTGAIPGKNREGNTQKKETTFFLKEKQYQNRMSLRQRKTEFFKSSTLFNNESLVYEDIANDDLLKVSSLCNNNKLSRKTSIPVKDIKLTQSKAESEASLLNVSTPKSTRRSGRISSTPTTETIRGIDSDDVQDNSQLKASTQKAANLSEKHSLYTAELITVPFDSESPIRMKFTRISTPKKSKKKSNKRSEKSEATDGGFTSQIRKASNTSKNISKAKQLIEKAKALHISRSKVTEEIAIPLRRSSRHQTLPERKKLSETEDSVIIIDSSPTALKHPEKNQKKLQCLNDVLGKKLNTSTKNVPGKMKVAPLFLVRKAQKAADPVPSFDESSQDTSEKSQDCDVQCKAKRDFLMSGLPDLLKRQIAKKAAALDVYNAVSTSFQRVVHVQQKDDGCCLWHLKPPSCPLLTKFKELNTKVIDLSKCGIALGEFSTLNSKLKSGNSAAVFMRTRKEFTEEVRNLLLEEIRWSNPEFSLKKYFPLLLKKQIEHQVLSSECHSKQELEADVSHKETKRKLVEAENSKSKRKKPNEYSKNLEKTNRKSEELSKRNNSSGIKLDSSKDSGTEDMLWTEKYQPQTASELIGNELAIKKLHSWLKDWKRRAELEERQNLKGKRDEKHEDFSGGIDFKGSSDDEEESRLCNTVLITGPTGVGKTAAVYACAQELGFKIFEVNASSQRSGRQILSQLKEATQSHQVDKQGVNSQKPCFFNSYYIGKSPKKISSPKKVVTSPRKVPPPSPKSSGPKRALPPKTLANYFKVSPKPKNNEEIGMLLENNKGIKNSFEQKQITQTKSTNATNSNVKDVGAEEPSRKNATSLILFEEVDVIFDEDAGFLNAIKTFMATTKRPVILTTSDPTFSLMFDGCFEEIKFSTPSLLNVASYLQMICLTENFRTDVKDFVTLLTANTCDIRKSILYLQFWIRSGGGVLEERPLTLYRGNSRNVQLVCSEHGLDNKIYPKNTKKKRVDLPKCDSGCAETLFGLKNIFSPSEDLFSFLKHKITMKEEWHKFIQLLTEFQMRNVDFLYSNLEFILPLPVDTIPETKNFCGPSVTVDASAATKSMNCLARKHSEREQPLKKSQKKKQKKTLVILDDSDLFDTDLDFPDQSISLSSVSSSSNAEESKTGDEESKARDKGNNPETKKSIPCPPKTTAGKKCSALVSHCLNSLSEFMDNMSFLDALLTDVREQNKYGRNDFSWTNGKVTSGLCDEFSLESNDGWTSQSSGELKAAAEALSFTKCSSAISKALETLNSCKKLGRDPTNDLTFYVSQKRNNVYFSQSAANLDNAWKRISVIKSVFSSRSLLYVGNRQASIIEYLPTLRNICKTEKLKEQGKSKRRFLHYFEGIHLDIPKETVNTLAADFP
Method in brief: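 Compounds reducing 5-fluorouridine-driven ELG1-luciferase signal in HEK293T cells were scored; exposure lasted 16 hr at 37 °C with luminescence detected via ONE-Glo.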

[3] = Nrf2 qHTS screen for inhibitors: Validation (AID 493153; active = well fitted inhibition curve with a large enough effect in the main read-out, with a control signal flat, not every such curve was filed as active); conditions: Potency: luciferase luminescence; viability change: measured here: cytotoxicity max response
Method in brief: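 In this counterscreened reporter format, each well gives two signals: CellTiter-Fluor fluorescence for cytotoxicity and ARE-luciferase luminescence for Nrf2 function. A549 ARE_Fluc cells in 5% FBS OPTI-MEM were exposed to compound titrations for 18-24 h.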

[4] = qHTS for Inhibitors of Cell Surface uPA Generation: Validation Assay (AID 493164);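 also: RAW 264.7 macrophage cells exposed to compound for 18 h; 0% is about no effect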
Method in brief: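 Compounds are titrated over seven points (2.45 nM–38.3 uM final) onto pre-plated RAW 264.7 cells and incubated for 18 h. Retained intracellular ATP, measured with ATP-Lite, indicates blocked lethal factor entry.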

[5] = biological target: Galactokinase (Homo sapiens) (UniProt P51570); test: qHTS Validation Assay for Inhibitors of Human Galactokinase (GALK) (AID 493189); also: 0% is about no effect
Sequence of Galactokinase (Homo sapiens) (P51570 whole entry, looked up): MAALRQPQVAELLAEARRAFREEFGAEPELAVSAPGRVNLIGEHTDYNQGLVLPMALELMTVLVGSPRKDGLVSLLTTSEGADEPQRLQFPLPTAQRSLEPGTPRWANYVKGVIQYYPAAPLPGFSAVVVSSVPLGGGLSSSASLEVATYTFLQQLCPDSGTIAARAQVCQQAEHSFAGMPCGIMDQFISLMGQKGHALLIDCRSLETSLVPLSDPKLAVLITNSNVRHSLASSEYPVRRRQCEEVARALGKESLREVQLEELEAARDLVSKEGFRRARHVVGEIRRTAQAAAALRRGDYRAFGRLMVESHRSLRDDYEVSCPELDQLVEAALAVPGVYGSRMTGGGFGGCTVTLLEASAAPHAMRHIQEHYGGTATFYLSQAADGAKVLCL
Method in brief: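 Compounds were pin-transferred into ATP buffer, then GALK-galactose mix was added (final 5 nM enzyme, 100 uM galactose, 35 uM ATP). After 1 h at room temperature, remaining ATP was measured luminescently.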

[6] = Validation screen for small molecules that induce DNA re-replication in SW480 colon adenocarcinoma cells (AID 504364); also: potency is read from the fitted curve at half-maximal effect
Method in brief: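 Hoechst-stained SW480 nuclei, imaged at 405 nm excitation after 48 hr compound exposure, were counted for elevated DNA content as the re-replication signal.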

[7] = biological target: Peptidyl-prolyl cis-trans isomerase NIMA-interacting 1 (Homo sapiens) (UniProt Q13526); test: qHTS Validation Assay to Find Inhibitors of Pin1 (AID 504536; active = well fitted inhibition curve with a large enough effect in the polarisation, with a control signal flat, not every such curve was filed as active; the % refers to the polarisation;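 also: 0% = full Pin1 enzyme wells and -100% = no-enzyme wells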)
Sequence of Peptidyl-prolyl cis-trans isomerase NIMA-interacting 1 (Homo sapiens) (Q13526 whole entry, looked up): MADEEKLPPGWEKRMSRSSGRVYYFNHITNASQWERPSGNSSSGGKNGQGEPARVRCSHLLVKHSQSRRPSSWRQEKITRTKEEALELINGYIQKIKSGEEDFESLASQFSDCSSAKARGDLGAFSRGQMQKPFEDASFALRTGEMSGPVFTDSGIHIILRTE
Method in brief: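 Fluorescence polarization competition: compounds (titration) displace HiFluor-488-labeled Pin1-1b peptide from Pin1 (0.3 uM final) in pH 7.5 HEPES buffer with DTT, 10 min at room temperature; %Activity normalized to no-enzyme wells, curves fitted.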

[8] = biological target: Phosphoglycerate kinase, glycosomal (Trypanosoma brucei brucei) (UniProt P07378); test: qHTS Validation Assay to Find Inhibitors of Phosphoglycerate Kinase (AID 504547);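 also: control wells lack PGK and mark full inhibition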
Sequence of Phosphoglycerate kinase, glycosomal (Trypanosoma brucei brucei) (P07378 whole entry, looked up): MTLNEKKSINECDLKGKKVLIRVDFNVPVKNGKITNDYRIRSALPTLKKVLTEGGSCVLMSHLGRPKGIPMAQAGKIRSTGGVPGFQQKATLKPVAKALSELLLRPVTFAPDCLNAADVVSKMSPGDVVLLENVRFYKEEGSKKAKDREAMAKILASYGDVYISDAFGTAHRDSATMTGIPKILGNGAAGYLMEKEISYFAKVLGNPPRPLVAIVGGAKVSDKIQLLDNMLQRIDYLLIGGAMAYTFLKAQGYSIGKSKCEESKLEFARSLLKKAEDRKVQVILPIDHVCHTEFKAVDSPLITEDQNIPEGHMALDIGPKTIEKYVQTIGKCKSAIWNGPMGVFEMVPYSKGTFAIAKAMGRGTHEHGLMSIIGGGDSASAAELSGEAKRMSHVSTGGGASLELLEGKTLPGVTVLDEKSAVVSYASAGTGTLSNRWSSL
Method in brief: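 Compounds are pinned into the substrate/PGK mixture, and GAPDH (100nM final) is added to start the reaction by producing 1,3-BPG. After 60 minutes at room temperature, Kinase-Glo Plus is added and luminescence is measured 10 minutes later.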

[9] = biological target: phosphoglycerate mutase (Leishmania major) (UniProt Q4Q090); test: qHTS Validation Assay to Find Inhibitors of Phosphoglycerate Mutase (AID 504548); also: series mostly up to about 58 µM; % is scaled to controls: 0 for no effect and ±100 for the full control effect
Sequence of phosphoglycerate mutase (Leishmania major) (Q4Q090 1-553): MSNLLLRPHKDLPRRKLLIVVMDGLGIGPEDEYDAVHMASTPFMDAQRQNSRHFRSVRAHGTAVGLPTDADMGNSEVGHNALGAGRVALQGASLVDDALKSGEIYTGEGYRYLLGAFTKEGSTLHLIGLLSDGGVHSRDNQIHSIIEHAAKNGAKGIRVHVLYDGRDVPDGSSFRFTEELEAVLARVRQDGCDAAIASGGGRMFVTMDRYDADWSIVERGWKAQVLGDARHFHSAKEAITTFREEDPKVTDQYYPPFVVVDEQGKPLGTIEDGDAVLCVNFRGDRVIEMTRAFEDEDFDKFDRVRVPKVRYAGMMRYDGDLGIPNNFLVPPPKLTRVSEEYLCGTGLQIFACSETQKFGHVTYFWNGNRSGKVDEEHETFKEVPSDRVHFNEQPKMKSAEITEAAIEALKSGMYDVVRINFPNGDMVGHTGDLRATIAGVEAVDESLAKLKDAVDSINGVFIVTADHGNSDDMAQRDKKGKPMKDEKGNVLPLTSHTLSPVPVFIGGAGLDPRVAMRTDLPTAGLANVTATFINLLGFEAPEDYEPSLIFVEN
Method in brief: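 Lm PGAM at 1.25 nM final with substrate in 100 mM TEA pH 7.6, 5 mM MgCl2, 0.01% Tween-20; 45 min at room temperature. Kinase-GloPlus added, 10 min, end-point luminescence read.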

[10] = biological target: Ubiquitin carboxyl-terminal hydrolase 1 (Homo sapiens) (UniProt O94782); test: Inhibitors of USP1/UAF1: Pilot qHTS (AID 504865);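 also: rhodamine fluorescence freed from ubiquitin-rhodamine substrate followed over time; top concentration of the series differs between compounds; % is scaled to controls: 0 for no effect and ±100 for the full control effect; nearly all actives have a fitted effect of over 35% in size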
Sequence of Ubiquitin carboxyl-terminal hydrolase 1 (Homo sapiens) (O94782 whole entry, looked up): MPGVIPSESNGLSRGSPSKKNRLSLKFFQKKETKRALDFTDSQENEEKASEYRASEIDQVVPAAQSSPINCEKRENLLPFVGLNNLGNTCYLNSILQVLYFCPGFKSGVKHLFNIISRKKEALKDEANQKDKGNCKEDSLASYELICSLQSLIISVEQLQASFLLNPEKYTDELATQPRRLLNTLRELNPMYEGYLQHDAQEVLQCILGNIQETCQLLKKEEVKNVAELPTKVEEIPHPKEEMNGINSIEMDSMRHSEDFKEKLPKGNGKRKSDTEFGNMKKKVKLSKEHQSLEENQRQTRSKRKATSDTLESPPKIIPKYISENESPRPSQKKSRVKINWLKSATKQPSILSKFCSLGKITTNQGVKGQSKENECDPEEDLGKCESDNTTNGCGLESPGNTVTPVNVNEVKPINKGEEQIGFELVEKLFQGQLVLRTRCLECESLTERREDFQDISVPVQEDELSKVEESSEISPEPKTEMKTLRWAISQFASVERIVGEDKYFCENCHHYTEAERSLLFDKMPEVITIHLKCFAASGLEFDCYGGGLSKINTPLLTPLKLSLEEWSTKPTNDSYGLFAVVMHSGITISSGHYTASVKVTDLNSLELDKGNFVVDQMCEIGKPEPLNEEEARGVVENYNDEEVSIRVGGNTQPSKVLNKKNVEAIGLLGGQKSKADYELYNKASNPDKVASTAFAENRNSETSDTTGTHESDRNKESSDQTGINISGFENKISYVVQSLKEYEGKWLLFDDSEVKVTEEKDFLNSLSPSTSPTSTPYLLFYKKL
Method in brief: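 Kinetic fluorescence assay: 1nM USP1/UAF1, 15 min compound preincubation, then 150nM Ub-Rho; 480/540 nm.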

[11] = biological target: DNA dC->dU-editing enzyme APOBEC-3G (Homo sapiens) (UniProt Q9HC16); test: qHTS for inhibitors of Vif-A3G interactions: Validation (AID 588379); also: 0% is about no effect
Sequence of DNA dC->dU-editing enzyme APOBEC-3G (Homo sapiens) (Q9HC16 whole entry, looked up): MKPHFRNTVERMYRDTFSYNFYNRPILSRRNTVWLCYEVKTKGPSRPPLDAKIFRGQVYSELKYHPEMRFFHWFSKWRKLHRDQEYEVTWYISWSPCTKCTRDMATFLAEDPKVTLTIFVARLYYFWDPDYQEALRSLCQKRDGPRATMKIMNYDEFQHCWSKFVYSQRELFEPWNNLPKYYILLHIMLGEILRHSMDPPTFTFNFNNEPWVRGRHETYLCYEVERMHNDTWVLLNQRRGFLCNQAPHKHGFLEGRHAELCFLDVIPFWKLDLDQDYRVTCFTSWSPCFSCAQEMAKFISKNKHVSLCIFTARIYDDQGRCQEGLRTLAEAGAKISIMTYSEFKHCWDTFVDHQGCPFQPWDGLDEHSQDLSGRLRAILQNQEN
Method in brief: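 Yellow fluorescence (Ex 488, Em 500-530) of Vif-coexpressing HeLa A3G-eYFP cells, scanned by Acumen cytometer, reports blocked A3G degradation. Cells plated at 700/well overnight at 37 deg C before compound addition, then a further overnight compound incubation at 37 deg C.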

[12] = biological target: Thyrotropin-releasing hormone receptor (Homo sapiens) (UniProt P34981); test: qHTS for Small Molecule Agonists and Allosteric Enhancers of Human TRH Receptor: Validation Screen for Agonists (AID 493127;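 active = calcium activation more than 3 SD above the typical response in the agonist read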;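 also: intracellular calcium rise by fluo-8 fluorescence before TRH EC20 addition; 0% is about no effect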); conditions: TRH receptor agonist cell assay; at 2 µM; stronger effect = higher value
Sequence of Thyrotropin-releasing hormone receptor (Homo sapiens) (P34981 whole entry, looked up): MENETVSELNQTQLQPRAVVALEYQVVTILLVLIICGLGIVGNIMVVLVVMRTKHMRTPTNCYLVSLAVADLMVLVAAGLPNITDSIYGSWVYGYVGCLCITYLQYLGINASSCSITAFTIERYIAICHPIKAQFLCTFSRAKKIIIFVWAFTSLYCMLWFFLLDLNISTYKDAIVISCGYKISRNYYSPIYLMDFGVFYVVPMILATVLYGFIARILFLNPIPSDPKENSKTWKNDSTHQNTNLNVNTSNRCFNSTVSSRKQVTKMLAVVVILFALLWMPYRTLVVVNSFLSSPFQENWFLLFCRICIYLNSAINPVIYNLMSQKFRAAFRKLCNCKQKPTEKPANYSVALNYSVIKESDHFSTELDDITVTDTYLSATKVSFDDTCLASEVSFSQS
Method in brief: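 Kinetic fluorescence assay of agonist-induced calcium release: overnight-plated TRHR cells, room-temperature fluo-8 loading, baseline then compound addition with per-second reads.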

[13] = qHTS for Inhibitors of ATXN expression: Validation of Cytotoxic Assay (AID 588349); also: % is scaled to controls: 0 for no effect and ±100 for the full control effect
Method in brief: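 Toxicity of test compounds toward HEK293 cells is scored from cellular ATP content measured by CellTiter Glo. Cells receive titrated doses and incubate 72 hr at 37 degrees C beforehand.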

[14] = qHTS for Inhibitors of ATXN expression: Validation (AID 588378); also: nearly all actives have a fitted effect of over 75% in size; also: potency is read from the fitted curve at half-maximal effect
Method in brief: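 Validation of ATXN2 expression inhibitors uses a cell-based luciferase fusion reporter in HEK293 cells, with 24 h compound exposure and paired viability (fluorescence) and reporter (luminescence) end-point reads.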

[15] = biological target: Bile acid receptor (Homo sapiens) (UniProt Q96RI1); test: qHTS assay for small molecule antagonists of farnesoid X receptor signaling (AID 588526; calls by dose curve; also: potency is read from the fitted curve at half-maximal effect)
Method in brief: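 Antagonist mode: titrated compounds tested against chenodeoxycholic acid stimulation (normalized to 50 uM CDCA and DMSO) in GeneBLAzer HEK293T cells for 16 h. Beta-lactamase read by CCF4 fluorescence; IC50 from Hill fits.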

[16] = biological target: Glucocorticoid receptor (Homo sapiens) (UniProt P04150); test: qHTS assay for small molecule agonists of glucocorticoid receptor signaling (AID 588532; active = well fitted curve in the direction sought with a large enough effect in the signal ratio, with a control signal flat; the % refers to the signal ratio;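 also: 100% = dexamethasone at 0.1 µM and 0% = DMSO only wells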); conditions: HeLa MMTV-bla, beta-lactamase ratio, agonist, 18 h; stronger effect = higher value; percent of dexamethasone control, DMSO zero
Method in brief: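 Cells were plated and rested 3-5 h at 37 C, compounds were added in titration and incubated 18 h, then CCF4 substrate was loaded for 2 h at RT before reading blue/green fluorescence. EC50 came from Hill-equation fitting.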

[17] = biological target: Estrogen receptor (Homo sapiens) (UniProt P03372); test: qHTS assay for small molecule agonists of estrogen receptor alpha signaling (AID 588514; calls by dose curve;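 also: 0% = vehicle only and 100% = reference agonist; nearly all actives have a fitted effect of over 70% in size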)
Method in brief: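 Fluorescence from CCF4 cleavage reports ER-alpha-driven beta-lactamase expression in HEK 293 cells treated 18 hrs at 37 C. Data normalized to 17-beta-estradiol (20 nM) and DMSO, fitted to Hill equation.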

COC(=O)Nc1nc2ccc(C(=O)c3cccs3)cc2[nH]1
inactive: Potency [2] | Potency [3] | outcome [4] | Potency [5] | Potency [7] | Potency [8] | outcome [9] | Potency [10] | outcome [11]
-18.1%: viability change [3]
active: Potency [1] 2.31 µM | Potency [6] 0.116 µM

CN(C)C(=O)C(CCN1CCC(O)(c2ccc(Cl)cc2)CC1)(c1ccccc1)c1ccccc1
inactive: Potency [2] | activation [12] 17% | outcome [4] | Potency [5] | Potency [7] | Potency [8] | outcome [9] | Potency [10] | outcome [11]

O=c1c(-c2ccc(O)cc2)coc2cc(O)cc(O)c12
active: Potency [1] 9.2 µM | Potency [15] 25.1 µM
inactive: Potency [3] | outcome [4] | Potency [5] | Potency [6] | Potency [7] | Potency [8] | outcome [9] | Potency [10] | outcome [13] | Potency [14] | activation [16] -14.7% and -3.51%
-6.66%: viability change [3]

CN(CCOc1ccc(NS(C)(=O)=O)cc1)CCc1ccc(NS(C)(=O)=O)cc1
inactive: Potency [10]

CN1CCN(C2=Nc3cc(Cl)ccc3Nc3ccccc32)CC1
-10.5%: viability change [3]
inactive: Potency [1] | activation [12] 3.31% | Potency [3] | outcome [4] | Potency [5] | Potency [6] | Potency [7] | Potency [8] | outcome [9] | Potency [10] | outcome [11]

O=c1c(O)c(-c2ccc(O)c(O)c2)oc2cc(O)cc(O)c12
inactive: Potency [1] | activation [12] 0.938% | Potency [3] | outcome [4] | Potency [5] | Potency [6] | outcome [9] | outcome [13] | Potency [14] | outcome [11]
-9.26%: viability change [3]

COc1ccc(CCN(C)CCCC(C#N)(c2ccc(OC)c(OC)c2)C(C)C)cc1OC (stereo not given)
inactive: activation [12] 7.06% | outcome [4] | Potency [7] | Potency [8] | outcome [9] | outcome [11]

Nc1c2c(nc3ccccc13)CCCC2
inactive: Potency [1] | activation [12] 1.31% | Potency [3] | outcome [4] | Potency [5] | Potency [6] | Potency [8] | outcome [9] | Potency [10] | outcome [13] | outcome [11] | outcome [17]
-3.66%: viability change [3]

O=c1[nH]cc(F)c(=O)[nH]1
inactive: Potency [2] | activation [12] 0.812% | outcome [4] | Potency [5] | Potency [6] | Potency [7] | Potency [8] | outcome [9] | Potency [10] | outcome [13]

CC(=O)OCC(CCn1cnc2cnc(N)nc21)COC(C)=O
inactive: Potency [10]

O=C(c1ccc(OCCN2CCCCC2)cc1)c1c(-c2ccc(O)cc2)sc2cc(O)ccc12
inactive: Potency [1] | outcome [4] | Potency [5] | Potency [6] | Potency [7] | Potency [8] | outcome [9] | Potency [10]

NCCCCCC(=O)O
0%: viability change [3]
inactive: Potency [1] | activation [12] 0.0625% | Potency [3] | outcome [4] | Potency [5] | Potency [6] | Potency [8] | outcome [9] | Potency [10] | outcome [13]

Fc1ccc([C@@H]2CCNC[C@H]2COc2ccc3c(c2)OCO3)cc1
inactive: Potency [1] | activation [12] 7.94% | Potency [3] | outcome [4] | Potency [5] | Potency [6] | Potency [7] | Potency [8] | outcome [9] | Potency [10]
10.5%: viability change [3]
active: Potency [14] 35.5 µM
